This note sets out measurements from the supplement of paper PMC3484114.

± gives the standard deviation.

This assay concerns OVCAR-3-derived ovarian cancer stem-like cells (spheroids). The assay can be described thus: cell growth relative to untreated control; higher = more growth (less inhibition). As to conditions: 2.29 µM; 96 h. The gist of the method: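 Viability of stem-like cells from OVCAR-3 spheroids was assessed with TOX8 resazurin fluorescence at ex 560/em 590 nm. The cells had been trypsin-dissociated, seeded at 50,000 cells/mL in stem cell medium in ultra-low attachment 96-well plates and preincubated 24 h, then treated with compounds at 2.29 uM for 96 h at 37°C, 5% CO2, in 4 replicate wells, with fluorescence read after 4 h. Results were converted to percent growth against untreated wells after blank subtraction and Grubbs outlier removal.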
Compound `Fc1cccc(Cl)c1C1SCc2nc3ccccc3n21` (centres undefined) registered a cell growth of 22.8 ± 9.7%.

Consider `CCc1cccc(CC)c1NC(=O)C(C#N)C1=C(Cl)C(=O)c2ccccc2C1=O` (centres undefined), for which the cell growth was 70.3 ± 31%.

On to `CN(C)C(=O)c1cccc(COc2ccc(N3C(N)=NC(N)=NC3(C)C)cc2Cl)c1`, for which the cell growth was 76 ± 15%.

For `C=C1CC(COc2cc(=O)oc3ccccc23)(c2ccccc2)OC1=O` (centres undefined), the cell growth is 76.3 ± 22%.

`Cc1c(C(=O)C/C(=N\O)C(=O)Nc2cc(Cl)c(Cl)cc2Cl)[n+](=O)c2ccccc2n1[O-]` had a cell growth of 68.5 ± 17%.

As for `CC(C)(C)NCCC(O)c1cc(C(F)(F)F)nc2c(C(F)(F)F)cccc12` (centres undefined), the cell growth turned out to be 108 ± 23%.

As for `COC1(O)C(=O)c2ccccc2OC1(OC)c1ccccc1` (centres undefined), the cell growth is 118 ± 26%.

In the case of `O=C1Nc2c(Cl)cc(Cl)cc2C1=O`, the cell growth was determined as 22.4 ± 13%.

`Clc1ccc(-c2c(C3=NCCCN3)nnn2-c2ccc(Cl)cc2)cc1` returned a cell growth of 156 ± 57%.

`CS(=O)(=O)c1nc(N)nc2nc[nH]c12`: the cell growth amounted to 99.3 ± 19%.

The compound `CCCC(=O)[O-].[Na+]` showed a cell growth of 88.2 ± 19%.

In turn, `Cc1ccc(NC(=O)c2cc3ccccc3c(N=Nc3ccccc3O)c2O)c(C)c1` gave a cell growth of 75.2 ± 20%.

`Cc1cc(N(C)C)ccc1N=Nc1ccc2ncccc2c1` returned a cell growth of 83.2 ± 6.3%.

For `CC1=C(O)c2ccccc2C(=O)C1=O`, the cell growth came out at 91.9 ± 56%.

In the case of `N[C@H](C(=O)O)[C@H]1ON=C(Cl)[C@H]1O`, the cell growth turned out to be 91.4 ± 16%.

`CO[C@H]1C[C@@H]2CC[C@@H](C)[C@@](O)(O2)C(=O)C(=O)N2CCCC[C@H]2C(=O)O[C@H]([C@H](C)C[C@@H]2CC[C@@H](O)[C@H](OC)C2)CC(=O)[C@H](C)/C=C(\C)[C@@H](O)[C@@H](OC)C(=O)[C@H](C)C[C@H](C)/C=C/C=C/C=C/1C` registered a cell growth of 97 ± 21%.

For the compound `CN1C(Cl)=NS(=O)(=O)c2ccccc21`, the cell growth is 99.9 ± 12%.

`C=C(C#N)C(=O)OCC(CC)CC.C=C(C#N)C(=O)OCC(CC)CC.CS(C)=O.CS(C)=O.Nc1c(N=Nc2ccc(-c3ccc(N=Nc4cc(S(=O)(=O)[O-])c5ccccc5c4N)cc3)cc2)cc(S(=O)(=O)[O-])c2ccccc12.[Pt+2]` returned a cell growth of 107 ± 14%.

`COC1=CC(=O)c2c(ccc3ncnc(N)c23)C1=O` had a cell growth of 79.1 ± 20%.

In turn, `Cc1ccc([N+](=O)[O-])cc1NC(=O)c1cccc([N+](=O)[O-])c1O` returned a cell growth of 146 ± 41%.

`CN(C)c1ccc(/C=c2/sc3nc(=O)c(-c4ccccc4NC(=O)C(F)(F)F)nn3c2=O)cc1` gave a cell growth of 83.4 ± 18%.

Turning to `CC1C(Oc2c(-c3ccc(O)c(O)c3)oc3c(O)cc(O)cc3c2=O)OC(O)C(O)C1O` (centres undefined), the cell growth was 77.6 ± 18%.

In turn, `CC(C)CC(NC(=O)OCc1ccccc1)C(=O)NC(Cc1ccccc1)C(=O)CCl` (centres undefined) returned a cell growth of 92.9 ± 35%.

As for `COc1ccc(/C(=N/O)C(c2ccc(OC)cc2)C2C(=O)Oc3ccccc32)cc1` (centres undefined), the cell growth is 73.1 ± 14%.

`CCC1CN2CCc3cc(OC)c(OC)cc3C2CC1CC1c2cc(OC)c(OC)cc2CCN1C(=O)C(Cc1c[nH]c2ccccc12)NC(=O)OC(C)(C)C` (centres undefined) gave a cell growth of 94 ± 23%.

`COC(=O)c1cc(-c2c[nH]cc2C(=O)OCc2ccccc2)cn1S(=O)(=O)c1ccc(C)cc1` came in with a cell growth of 140 ± 35%.

`CCN(CC)CCOc1ccc(C(O)(Cc2ccc(OC)cc2)c2ccccc2)cc1` (centres undefined) showed a cell growth of 118 ± 40%.

The compound `Cc1c(Cl)cccc1NC(=O)CC1Sc2ccccc2NC1=O` (centres undefined) yielded a cell growth of 116 ± 8.3%.

As to `Cc1ccc(N=N/C(=N\NC(=O)c2ccc(C)cc2)c2ccc(N(CCC#N)CCC#N)cc2C)cc1`, the cell growth was 74.4 ± 26%.

The compound `Cc1c2ccc3ccccc3c2c[n+]2ccccc12` gave a cell growth of 88.9 ± 14%.

For the compound `CC(=O)/C(C)=N/NC(=O)c1ccccc1O`, the cell growth is 98.3 ± 20%.

In turn, `COc1cc(O)c(Cc2ccccc2O)c(O)c1C(=O)CCc1ccccc1` had a cell growth of 86.8 ± 30%.

In turn, `O=c1[nH]c2ccc(O)cc2o1` returned a cell growth of 80.8 ± 13%.

Take `O=C(OCC12CC3CC(CC(C3)C1)C2)c1ccc(NCc2cc(O)ccc2O)cc1`: the cell growth is 159 ± 28%.

With `Cc1ccc(Cl)c2c(N=Nc3ccccc3[N+](=O)[O-])c(O)[nH]c12`, the cell growth worked out at 107 ± 34%.

For `N#CC1=C(N)Oc2c(ccc3cccnc23)C1c1ccccc1` (centres undefined), the cell growth was determined as 57.8 ± 17%.

Consider `C=C1C(=O)OC2/C=C(/CO)[C@@H](OC(C)=O)C[C@H](O)/C(C)=C\[C@@H](OC(=O)[C@@H](C)CC)[C@@H]12` (some centres undefined), for which the cell growth stood at 100 ± 50%.

Consider `COc1cc(NC(C)CCCN)c2ncccc2c1` (centres undefined), for which the cell growth amounted to 56.5 ± 7%.

Consider `COC1=C(N)C(=O)c2nc(C)ccc2C1=O`, for which the cell growth was determined as 125 ± 79%.
